Results as given in PubChem BioAssay AID1159580 (chemical genetic matrix, 2015).
“And” between values parts separate entries of the source, which are not always exact repeats. Equal values may be shown once. About 2,000 (36%) of roughly 5,500 compounds were called active. About 18% were inconclusive and are not listed. Rule as the data show it: active = normalized growth mostly below about 0.91 (no sharp cut-off); inconclusive = no clear call, values can overlap the other calls; inactive = mostly above about 0.92. This is one part of the list.

Assay: chemical genetic growth profiling, strain panel (AID 1159580);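 also: tested at 20 µM; growth read once vehicle control cultures reached saturation at 30 °C; 1 = growth at the plate median or of vehicle wells; lower values mean less growth of the strain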
Conditions: S. cerevisiae deletion strains, growth OD

Measured: normalized growth

NC(Cc1ccc(Cl)cc1)C(=O)O (stereo not drawn)
inactive: locus YAL013W, strain DEP1, active compounds read low 1 | locus YAL021C, strain ccr4, active compounds read low 0.989 | locus YAL026C, strain drs2, active compounds read low 1.01 | locus YAL030W, strain snc1, active compounds read low 0.993 | locus YAL040C, strain CLN3, active compounds read low 1 | locus YBL061C, strain skt5, active compounds read low 0.999 | locus YBR009C, strain hhf1, active compounds read low 0.993 | locus YBR021W, strain FUR4, active compounds read low 1.01 | locus YBR023C, strain chs3, active compounds read low 0.991 | locus YBR171W, strain sec66, active compounds read low 1.01 | locus YBR229C, strain ROT2, active compounds read low 0.96 | locus YBR231C, strain swc5, active compounds read low 0.997 | locus YBR279W, strain paf1, active compounds read low 0.988 | locus YCL011C, strain gbp2, active compounds read low 1 | locus YCL016C, strain dcc1, active compounds read low 0.989 | locus YCL029C, strain bik1, active compounds read low 0.994 | locus YCL061C, strain MRC1, active compounds read low 1.01 | locus YCL069W, strain vba3, active compounds read low 1 | locus YCR088W, strain abp1, active compounds read low 0.999 | locus YDL005C, strain med2, active compounds read low 0.989 | locus YDL035C, strain GPR1, active compounds read low 0.999 | locus YDL040C, strain nat1, active compounds read low 0.996 | locus YDL074C, strain BRE1, active compounds read low 0.997 | locus YDL101C, strain DUN1, active compounds read low 0.983 | locus YDL134C, strain PPH21, active compounds read low 0.952 | locus YDL185W, strain tfp1, active compounds read low 0.986 | locus YDL192W, strain arf1, active compounds read low 1 | locus YDR001C, strain nth1, active compounds read low 1.01 | locus YDR069C, strain doa4, active compounds read low 0.988 | locus YDR101C, strain arx1, active compounds read low 1.01 | locus YDR137W, strain rgp1, active compounds read low 0.998 | locus YDR150W, strain NUM1, active compounds read low 0.974 | locus YDR159W, strain sac3, active compounds read low 0.976 | locus YDR162C, strain NBP2, active compounds read low 1.01 | locus YDR195W, strain ref2 0.971 | locus YDR297W, strain sur2, active compounds read low 0.992 | locus YDR318W, strain mcm21, active compounds read low 0.987 | locus YDR334W, strain swr1, active compounds read low 1.02 | locus YDR335W, strain msn5, active compounds read low 1 | locus YDR388W, active compounds read low 0.996 | locus YDR392W, strain spt3, active compounds read low 0.936 | locus YDR502C, strain sam2, active compounds read low 1 | locus YEL003W, strain gim4, active compounds read low 1 | locus YEL037C, strain rad23, active compounds read low 1.02 | locus YEL061C, strain CIN8 (second series), active compounds read low 1.01 | locus YEL061C, strain CIN8, active compounds read low 0.99 | locus YER015W, strain faa2, active compounds read low 1 | locus YER016W, strain bim1, active compounds read low 0.992 | locus YER110C, active compounds read low 0.982 | locus YER111C, strain swi4, active compounds read low 1.01 | locus YER155C, strain BEM2 (second series), active compounds read low 0.975 | locus YER155C, strain BEM2, active compounds read low 1.01 | locus YER167W, strain BCK2, active compounds read low 0.999 | locus YFR010W, strain ubp6, active compounds read low 1.03 | locus YGL078C, strain dbp3, active compounds read low 0.988 | locus YGL086W, strain mad1, active compounds read low 1.01 | locus YGL167C, strain pmr1, active compounds read low 0.997 | locus YGL173C, strain kem1, active compounds read low 1 | locus YGL227W, strain vid30, active compounds read low 0.999 | locus YGL240W, strain doc1, active compounds read low 0.972 | locus YGL248W, strain PDE1, active compounds read low 0.987 | locus YGL253W, strain hxk2, active compounds read low 1.01 | locus YGR078C, strain PAC10, active compounds read low 0.991 and 1 | locus YGR135W, strain pre9, active compounds read low 1 | locus YGR229C, strain SMI1, active compounds read low 0.993 | locus YGR252W, strain gcn5, active compounds read low 0.989 | locus YHR013C, strain ard1, active compounds read low 0.994 | locus YHR027C, strain rpn1, active compounds read low 0.992 | locus YHR030C, strain SLT2, active compounds read low 0.986 and 0.959 | locus YHR079C, strain IRE1 (second series), active compounds read low 0.991 | locus YHR079C, strain IRE1, active compounds read low 0.986 | locus YHR094C, strain hxt1, active compounds read low 0.994 | locus YHR129C, strain ARP1, active compounds read low 0.985 | locus YHR142W, strain chs7, active compounds read low 1.03 | locus YHR200W, strain rpn10, active compounds read low 1 | locus YIL066C, strain RNR3, active compounds read low 0.982 | locus YIL073C, strain SPO22, active compounds read low 1.02 | locus YIL125W, strain kgd1, active compounds read low 0.998 | locus YIR030C, strain dcg1, active compounds read low 1 | locus YJL092W, strain hpr5, active compounds read low 1.01 | locus YJL095W, strain BCK1 (second series), active compounds read low 0.99 | locus YJL095W, strain BCK1, active compounds read low 1.02 and 0.993 | locus YJL115W, strain asf1, active compounds read low 0.994 | locus YJL129C, strain trk1, active compounds read low 1.02 | locus YJL134W, strain LCB3, active compounds read low 0.99 | locus YJL154C, strain vps35, active compounds read low 1.01 | locus YJL164C, strain tpk1, active compounds read low 0.992 | locus YJL166W, strain qcr8, active compounds read low 0.991 | locus YJL168C, strain set2, active compounds read low 0.994 | locus YJL187C, strain SWE1 (second series), active compounds read low 0.975 | locus YJL187C, strain SWE1, active compounds read low 0.993 | locus YJR043C, strain POL32, active compounds read low 1.01 | locus YJR066W, strain TOR1, active compounds read low 0.902
